# PMC5540273 (PLoS ONE, 2017)
# Key:
# Conditions in all cases: concentration: 1 μM, replicates: in singlicate; n = 1
# ACVR2B = system: ACVR2B
# ACVRL1 = system: ACVRL1
# ADCK3 = system: T1, ADCK3
# T1 construct: gene CABC1
# ADCK4 = system: ADCK4
# AKT1 = system: AKT1
# AKT2 = system: AKT2
# AKT3 = system: AKT3
# ALK = system: ALK
# AMPK-alpha1 = system: T2, AMPK-alpha1
# T2 construct: gene PRKAA1
# AMPK-alpha2 = system: T3, AMPK-alpha2
# T3 construct: gene PRKAA2
# ANKK1 = system: ANKK1
# ARK5 = system: T4, ARK5
# T4 construct: gene NUAK1
# ASK1 = system: T5, ASK1
# T5 construct: gene MAP3K5
# ASK2 = system: T6, ASK2
# T6 construct: gene MAP3K6
# AURKA = system: AURKA
# AURKB = system: AURKB
# AURKC = system: AURKC
# AXL = system: AXL
# BIKE = system: T7, BIKE
# T7 construct: gene BMP2K
# BLK = system: BLK
# 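Further: KINOMEscan kinase panel screen.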
SMILES,%Inh (ACVR2B) [%],%Inh (ACVRL1) [%],%Inh (ADCK3) [%],%Inh (ADCK4) [%],%Inh (AKT1) [%],%Inh (AKT2) [%],%Inh (AKT3) [%],%Inh (ALK) [%],%Inh (AMPK-alpha1) [%],%Inh (AMPK-alpha2) [%],%Inh (ANKK1) [%],%Inh (ARK5) [%],%Inh (ASK1) [%],%Inh (ASK2) [%],%Inh (AURKA) [%],%Inh (AURKB) [%],%Inh (AURKC) [%],%Inh (AXL) [%],%Inh (BIKE) [%],%Inh (BLK) [%]
COc1ccc(Nc2nccc(-c3cccc(NC(=O)c4cc5cc(F)ccc5[nH]4)c3)n2)cc1 [GSK1229782],19,0,8,61,0,18,31,29,34,18,0,28,0,0,16,0,66,9,57,41
Clc1cc(Cl)cc(Nc2ccnc(Nc3cc(Cl)cc(Cl)c3)n2)c1 [GSK175726],39,43,31,3,0,0,0,18,18,0,18,8,4,3,90,0,13,2,8,6
CCn1c(-c2cccnc2O)nc2cnccc21 [SB-736715],0,0,0,88,2,0,0,0,0,0,0,0,0,0,8,0,0,38,0,0
COc1ccc(C2=C(Nc3cccc(C(=O)O)c3)C(=O)NC2=O)cc1 [SB-390765],0,1,0,0,1,0,14,2,23,2,6,5,9,21,18,26,0,19,18,0
Cl.c1ccc(-c2n[nH]cc2-c2ccnc(-c3ccc(CN4CCOCC4)cc3)c2)nc1 [GW776245],9,0,34,0,17,0,0,0,0,14,0,0,1,0,0,6,8,0,20,9
CN1C(=O)C(Nc2ccc(Cl)c(C(=O)O)c2)=C(c2ccc(Cl)cc2)C1=O [SB-404290],0,0,0,10,0,0,1,0,6,0,0,0,0,33,19,31,5,10,0,0
Cc1c(O)cccc1Nc1ccnc2ccc(C(F)(F)F)cc12.Cl [GW466413],85,43,0,81,0,0,1,25,12,16,0,10,0,0,0,34,0,1,4,66
COc1ccc2nc(-c3cccc(C)n3)nc(Nc3ccncc3)c2c1 [GSK204919],0,0,25,3,0,5,0,24,0,16,0,6,8,0,0,3,6,2,3,31
COc1cc(Nc2nccc(N3CCC(NC(=O)Nc4cc(C)ccc4C)C3)n2)cc(OC)c1OC (centres unmarked) [GSK1379762],0,0,30,49,0,0,0,45,0,22,13,50,1,7,92.7,94.4,81,0,60,10
CC1=C(C(=O)Nc2cc3cn[nH]c3cc2F)C(c2ccc(C(F)(F)F)cc2)CC(=O)N1 (centres unmarked) [GSK429286],0,0,11,11,0,20,0,29,23,19,0,7,0,24,23,1,46,0,19,42
O=S(=O)(c1ccc(-c2ccnc3[nH]ccc23)cc1)N1CCCC1 [GSK846226],0,0,7,21,0,0,0,10,0,0,0,0,3,14,13,20,60,46,87,0
Cc1cccc(-c2nc(Nc3ccc4[nH]ncc4c3)c3ccccc3n2)n1 [GW857175],0,0,0,0,29,55,0,19,0,2,0,1,0,13,0,3,22,26,33,3
Cc1ccccc1-n1cnc2c(N)ncnc21 [SKF-97510],0,0,8,0,8,0,0,0,0,0,0,0,7,0,0,0,0,0,0,9
